PubChem BioAssay AID1963321 (National Center for Advancing Translational Sciences (NCATS), 2024)
Results filed as inconclusive are left out. Calls follow the shape of the full dose curve.

biological target: cAMP-dependent protein kinase catalytic subunit alpha (Homo sapiens) (UniProt P17612); experiment: Protein Kinase A (PKA-HiBiT) enzymatic inhibition screen - Functional assay; conditions: luminescence; series mostly up to 57.5 µM; activity change, negative = inhibition: at the top concentration
Text: National Center for Advancing Translational Sciences (NCATS),
National Institute of Health (NIH), Maryland
Discovery and optimization of novel protein-binding ligands underlies many of the methods and applications of biology, drug discovery, clinical diagnostics, and environmental toxicology. Assays for detecting the interaction of, for example, a molecule with a macromolecular target also referred to here as the target of interest (TOI) is dependent on a compatible output technology. Depending on the nature and knowledge surrounding the TOI, whether a receptor, enzyme, regulatory subunit or scaffold, or a sequence-defined nucleic acid folded into a complex tertiary structure, assay strategies can vary widely.
Here we exploit ligand-biased changes in the structural dynamics of the target protein to control reporter alpha complementation allowing a non-competitive, non-functional, non-separation measure of ligand-target interaction.
Using a chemical library of >1,200 compounds enriched for scaffolds known to be associated with the inhibition of firefly luciferase (FLuc) activity (PubChem AIDs 2309) we first illustrate and compare the Structural Dynamics Response (SDR) assay vs. the standard functional FLuc enzyme assay (2). Secondly, we show the specificity and sensitivity of the SDR for the Abelson tyrosine kinase (ABL1) compared to the serine/threonine protein kinase A, using an enriched chemical library of 128 compounds selected, in part, for activity annotated with ABL1 kinase activity using the Pharos database (3).
(1) A. S. Dixon et al., NanoLuc Complementation Reporter Optimized for Accurate Measurement of Protein Interactions in Cells. ACS Chem Biol 11, 400-408 (2016).
Chemistry & Biology, 19, 1060 - 1072 (2012).
(3) K. J. Kelleher et al., Pharos 2023: an integrated resource for the understudied human proteome. Nucleic Acids Res 51, D1405-D1416 (2023).
PROTOCOL TABLE (as described by Inglese J, Shamu CE and Guy RK. 2007)
SEQUENCE No. (e.g., 1, 2, 3, etc.); […] (e.g., C. elegans, Compounds, Incubation, Read, etc.); VALUE and DESCRIPTION.
1. Reagent. Dispense 4 uL PKA-N-HiBiT enzyme per well at a final enzyme concentration of 10 nM in buffer with 87.5 uM ATP (functional assay) into columns 2-48 of four replicate Greiner 1536-well white,solid bottom high base, medium plates per assay. Dispense respective buffer without enzyme at 4 uL/well in column 1 of assay plates using BioRaptr 2.
2. Compounds. Library compounds added at 23 nL/well by pin transfer. DMSO neutral control and H-89 positive control added at 25 nL/well, transfer by Mosquito dispenser.
3. Incubation. Incubate enzyme and compounds at room temperature for 30 min, protect from light.
4. Reagent. (Functional assay) Transfer 25 nL of kemptide peptide substrate to each well of four replicate kinase assay plates with Mosquito dispenser.
5. Incubation. (Functional assay) Kinase Enzyme incubated with peptide substrate for 3 h at room temperature, protected from light.
6. Reagent. (Functional assay) Add 4 uL/well of Kinase-Glo Plus reagent (Promega) to kinase activity assay plates.
7. Detector. (Functional assay) Luminescence measured using CCD-based camera (ViewLux) with settings as follows: Exposure, 1 sec; Gain, High; Speed, Slow; Binning, 2X.
Inglese J, Shamu CE and Guy RK, Reporting data from high throughput screening of small molecule libraries, Nature Chemical Biology, 2007, 3(8): 438-441. doi.org/10.1038/nchembio0807-438.

Activity change, negative = inhibition, inactive:
CN1CCN(CCOc2cc(OC3CCOCC3)c3c(Nc4c(Cl)ccc5c4OCO5)ncnc3c2)CC1 7.41%
Oc1ccc(-c2ccc(-c3cc(Nc4cccc(CNC5CC5)c4)n[nH]3)cc2)c(O)c1 -2.94%
Cn1ncc(NC(=O)c2nc(-c3c(F)cccc3F)sc2N)c1N1CC[C@@H](N)[C@H](F)CC1 8.62%
CCN1/C(=C\C(C)=O)Sc2ccc(OC)cc21 8.95%
CCN1C(=O)CNc2ncc(-c3ccc(-c4ncn[nH]4)nc3C)nc21 6.55%
COC(=O)Nc1ccc(-c2nc(N3CCOCC3)c3cnn(C4CCN(C(=O)OC)CC4)c3n2)cc1 8.89%
COc1ccc(CNC(=O)Nc2ncc([N+](=O)[O-])s2)cc1 9.14%
CCCCNc1ncc2c(-c3ccc(S(=O)(=O)N4CCOCC4)cc3)nn(C3CCC(O)CC3)c2n1 (stereo not given) 8.94%
Nc1nc(NCCNc2ncc(-n3ccnc3)c(-c3ccc(Cl)cc3Cl)n2)ccc1[N+](=O)[O-] 8.87%
C[C@@H]1CN(CC(=O)Nc2ccc3c(c2)Cc2cccc(-c4cc(=O)cc(N5CCOCC5)o4)c2S3)C[C@H](C)O1 8.87%
S=C(NCc1ccc2c(c1)OCO2)N1CCN(c2ncnc3c2oc2ccccc23)CC1 8.32%
Nc1nc(Nc2ccc(S(N)(=O)=O)cc2)n(C(=S)Nc2c(F)cccc2F)n1 -1.69%
C=CC(=O)Nc1cc2c(Nc3ccc(F)c(Cl)c3)ncnc2cc1OCCCN1CCOCC1 9.13%
COc1cc2c(Oc3ccc(NC(=O)C4(C(=O)Nc5ccc(F)cc5)CC4)cc3F)ccnc2cc1OCCCN1CCOCC1 9.04%
Cc1cc(F)ccc1-c1nc(NCCN=C(N)NC#N)nc2c1ccc(=O)n2-c1c(F)cccc1F 8.78%
Cc1c(Cl)cccc1S(=O)(=O)Nc1nc(NCCc2ccccc2)nc2c1CN(Cc1ccccc1)CC2 9.17%
N#Cc1ccc2ncnc(NCCc3ccccc3)c2c1 8.93%
CCN1CCN(Cc2ccc(NC(=O)Nc3ccc(Oc4cc(NC)ncn4)cc3)cc2C(F)(F)F)CC1 -25.1%
CC(C)CCN1c2nc(Nc3cc(F)c(O)c(F)c3)ncc2N(C)C(=O)C1C (stereo not given) 8.52%
Cc1[nH]nc2ncc(C(=O)N3CCC[C@H]3c3ccc(Cl)cc3)cc12 8.86%
Cc1cn(-c2cc(F)cc(NC(=O)c3ccc(C)c(Nc4nccc(-c5cccnc5)n4)c3)c2)cn1 8.94%
O=C(Nc1cc(C(F)(F)F)ccc1N1CCCCC1)c1ccncc1 8.94%
CC1(C)OCCn2c1nc1c(N3CCOCC3)nc(-c3cnc(N)nc3)nc12 8.94%
O=c1cc(N2CCOCC2)nc2c3ccccc3ccn12 7.64%
CC(C)(C)n1nc(-c2cccc3ccccc23)c2c(N)ncnc21 8.74%
CN1CCN(c2ccc(Nc3ncc4cc(C#N)c(=O)n(C5CCCC5)c4n3)cc2)CC1 8.73%
COc1ccc(-n2c(C)c([N+](=O)[O-])c3ccc(O)cc32)cc1 8.85%
Cc1cc(Nc2cc(N3CCN(C)CC3)nc(Sc3ccc(NC(=O)C4CC4)cc3)n2)n[nH]1 8.75%
Cc1cccc(C)c1-n1c(=O)c2cnc(Nc3ccc(N4CCN(C)CC4)cc3)nc2n2c3ccccc3nc12 8.73%
COc1ccccc1-c1c[nH]c2ncc(-c3cncc(C(=O)N(C)C)c3)cc12 8.63%
COc1cc(N2CCN(C)CC2)ccc1Nc1nc(N)c(C(=O)c2c(Cl)cccc2Cl)s1 8.96%
NC1CCC(Nc2nc(Nc3ccc(C(=O)N4CCCCC4)cc3)c3ncn(-c4cccc(F)c4)c3n2)CC1 (stereo not given) -11.9%
CCCS(=O)(=O)Nc1ccc(F)c(C(=O)c2c[nH]c3ncc(Cl)cc23)c1F 8.85%
Cc1cc(C)c(/C=C2\C(=O)Nc3ccccc32)[nH]1 8.87%
Cc1ncc(NC(=O)c2ccc(CN3CCN(C)CC3)c(C(F)(F)F)c2)cc1Nc1nccc(-c2cccnc2)n1 8.99%
COc1cc2c(N3CCN(C(=O)Nc4ccc(OC(C)C)cc4)CC3)ncnc2cc1OCCCN1CCCCC1 6.4%
Cc1cc(-c2cc(O)ccc2Cl)cc2nnc(Nc3ccc(OCCN4CCCC4)cc3)nc12 8.95%
CCCCCCCCCCCCc1ccc(S(=O)(=O)Nc2nncs2)cc1 8.92%
CC(C)(NS(=O)(=O)c1ccc2c(Cl)cnc(N=C(N)N)c2c1)C(=O)O 9.1%
CC(C)n1nc(-c2cc3cc(O)ccc3[nH]2)c2c(N)ncnc21 1.41%
